Assay outcomes deposited in PubChem BioAssay by National Center for Advancing Translational Sciences (NCATS).
Shown are actives, neighbours in structure and some others; about 1.2% of the full set was active somewhere.
Apoferritin bind – qHTS Assay for Identification of Novel General Anesthetics. Ferritin light chain (Equus caballus), P02791. apoferritin/1-aminoanthracene competitive binding, fluorescence. Potency, µM (top dose mostly 77.5 µM), for inactives: at the top dose activity change, negative = displacement, actives largely listed as inhibitors. 350,000 compounds, 0.074% hits; note: potency is the fitted concentration of half-maximal effect; % is set by controls: 0 for no effect and ±100 for the full control effect; nearly all actives have a fitted effect of over 20% in size
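Steps: apoferritin (10 uM) was premixed with half-saturated 1-AMA in PBS, compounds were pin-transferred, plates stood 10 min at room temperature, fluorescence was read at 380/535 nm, and curves were fitted with a Hill equation.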
TSG101-PTAP inh – qHTS Assay for Iinhibitors of HIV-1 Budding by Blocking the Interaction of PTAP/TSG101 | Potency, µM (top dose mostly 115 µM), without a hit: top-dose activity change, negative = inhibition, usual class: inhibitors | 340,000 tested, under 10 active | Fluorescence polarization, FITC-PTAP peptide / Tsg101 binding; active = well fitted inhibition curve with a large enough effect in the main read-out, with a control signal flat, not every such curve was filed as active; inconclusive = small, poorly fitted or top-dose-only effect, or effect the other way, or a change in a side signal; inactive = no such curve, though single readings can be large or run the other way; note: potency is the fitted concentration of half-maximal effect; % of control where 0% means no effect
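Steps: Tsg101 binding domain dispensed (10 uM final), compounds pinned in DMSO, FITC-labeled PTAP-motif peptide added (50 nM final); after 20 min binding at room temperature, polarization measured.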
BRCA1 expr act – qHTS Assay to Identify Small Molecule Activators of BRCA1 Expression; MCF7-BRCA1-FFLuc reporter, luminescence, 48 h; response scale: scaled: vehicle 0%, 10 µM genistein 100%; Potency, µM (highest dose often 46.1 µM), without a hit: at the highest dose activation, actives largely listed as activators; 380,000 compounds, 1.1% hits; note: potency is the fitted concentration of half-maximal effect; nearly all actives have a fitted effect of over 80% in size
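MCF7-BRCA1-FFLuc cells, 2000/well in phenol-red-free MEM, attached 2 h then treated 48 h at 37 C. Luciferase luminescence read 15 min after reagent; normalized to genistein maximum activation (10microM) and DMSO, concentration-response fitted.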
ASM inhibitor – Inhibitors of Secretory Acid Sphingomyelinase (S-ASM): qHTS; 340,000 compounds, 0.006% hits; placental ASM, HMU-PC fluorogenic substrate, 60 min; Sphingomyelin phosphodiesterase (Homo sapiens), P17405; Potency, µM (series often up to 57.5 µM), for inactives: at the highest dose activity change, negative = inhibition, most hits filed as inhibitors; note: potency is the fitted concentration of half-maximal effect
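Fluorescence read-out (Ex 386 nm, Em 447 nm) after stopping the reaction at pH 10. Enzyme: ASM from human placenta; substrate HMU-PC0, 9 uM final; 60 min, 37 °C. Compound preincubation 10 min, ambient temperature.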
TSHR antag – Antagonists of the Thyroid Stimulating Hormone Receptor: HTS campaign; TSHR-expressing cells, TSH-stimulated cAMP HTRF, 2 h; active compounds read low; activity change, negative = inhibition, % at 11.5 µM; 330,000 compounds, 0.2% hits; AID 504810, 2011;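 active = activity change below a set negative limit, meaning inhibition stronger than a set level, cut at about -70% in these data; inconclusive = activity change between two set negative limits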; note: % is set by controls: 0 for no effect and ±100 for the full control effect
Target sequence (P16473 whole entry, looked up): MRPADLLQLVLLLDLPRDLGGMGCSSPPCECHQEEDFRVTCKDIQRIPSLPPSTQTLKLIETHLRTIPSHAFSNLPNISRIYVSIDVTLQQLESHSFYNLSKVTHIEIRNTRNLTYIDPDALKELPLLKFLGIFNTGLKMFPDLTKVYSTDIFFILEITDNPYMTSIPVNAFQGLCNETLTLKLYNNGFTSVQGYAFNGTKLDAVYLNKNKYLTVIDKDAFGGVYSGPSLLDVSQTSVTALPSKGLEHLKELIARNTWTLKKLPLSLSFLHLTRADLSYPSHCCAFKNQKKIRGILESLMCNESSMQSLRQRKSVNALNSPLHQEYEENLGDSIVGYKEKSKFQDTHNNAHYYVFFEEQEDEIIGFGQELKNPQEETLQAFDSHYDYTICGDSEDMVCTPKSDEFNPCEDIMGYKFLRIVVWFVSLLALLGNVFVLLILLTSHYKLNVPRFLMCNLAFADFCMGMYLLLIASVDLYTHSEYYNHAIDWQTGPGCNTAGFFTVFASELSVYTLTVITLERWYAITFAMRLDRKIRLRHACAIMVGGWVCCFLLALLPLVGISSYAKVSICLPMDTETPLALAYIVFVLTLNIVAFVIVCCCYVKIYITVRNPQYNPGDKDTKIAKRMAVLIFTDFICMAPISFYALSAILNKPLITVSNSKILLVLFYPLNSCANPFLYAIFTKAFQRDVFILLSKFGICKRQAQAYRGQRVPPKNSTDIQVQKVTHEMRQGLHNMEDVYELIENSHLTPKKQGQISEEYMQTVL
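TSHR-expressing cells, 200/well, pre-treated with compound, then stimulated with EC80 TSH (4nM final) for 2 hours at 37 deg C. cAMP measured by competitive HTRF: anti-cAMP cryptate antibody in lysis buffer plus cAMP-d2, read after 30 minutes at room temperature.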
An asterisk follows results filed as active; i = inactive; ? = inconclusive; nt = no result given. Unless noted, calls come from the whole dose curve; as a rule, active = well fitted curve in the direction sought with a large enough effect; inconclusive = small, poorly fitted or top-dose-only effect, or another doubt; inactive = no such curve, though single readings can be large; an effect the other way counts as inactive or inconclusive.

SMILES	Apoferritin bind	TSG101-PTAP inh	BRCA1 expr act	ASM inhibitor	TSHR antag
COc1ccc(NC(=O)c2ccc(COc3ccccc3)o2)cc1	-22%	-8%	42%	-9%	14
Nc1nc(SCC(=O)Nc2ccc(OCc3ccccc3)cc2)n[nH]1	-17%	-5%	10µM*	1%	7
Fc1ccc(OCc2nnc(-c3ccccc3Br)o2)c(Cl)c1	-19%	-3%	?	21%	-17
O=C(CN1C(=O)NC2(CCCCCC2)C1=O)c1ccc2c(c1)OCCO2	?	1%	2.8µM*	0%	-10
CCOc1ccc(C(=O)Cc2ccccc2)cc1	nt	-9%	?	-1%	nt
CC(C)OC(=O)c1cccc(NC(=O)c2ccccc2)c1	-6%	-3%	11µM*	-3%	4
COc1cccc(CNc2ccc(F)c(Cl)c2)c1	8.9µM*	-3%	13%	-4%	0
CCN(Cc1cnn(C)c1)C(=O)c1cc(COc2cc(C)c(Cl)c(C)c2)on1	-8%	1%	0%	-4%	5
CCn1c2ccccc2c2cc(NC(=O)N3CCOCC3)ccc21	-6%	0%	11µM*	28%	23
NC(=O)[C@@H]1CCCN1C(=O)C(Cc1cnc[nH]1)NC(=O)C1CCC(=O)N1 (stereo not given in full)	6%	nt	nt	nt	nt
Cn1nnnc1SCc1csc(Nc2ccccc2)n1	?	0%	13µM*	-1%	1
O=C(NOCc1ccccc1)OCc1ccccc1	nt	0%	11µM*	-5%	nt
CCn1c(SCC(=O)OC(C)C)nnc1-c1ccccc1	-6%	0%	-16%	3%	2
O=C(NNC(=S)Nc1ccc(Cl)cc1)c1ccccc1	-6%	5%	82%	0%	7
CN(C)CCCN(C(=O)c1ccco1)c1nc(-c2ccc(Cl)cc2)cs1	?	-3%	35%	-8%	-121*
O=C(NNC(=O)c1ccccc1Cl)c1cccs1	-8%	-7%	?	4%	-4
Cc1ccc(CNC(=O)CCS(=O)(=O)c2ccc(Br)cc2)cc1	0%	1%	2%	-2%	9
O=C(NCCc1ccccc1)C(=O)NC1CCCCC1	-2%	-9%	4µM*	1%	1
c1ccc(CCNc2ncnc3ccccc23)cc1	-12%	-10%	2µM*	-1%	-35
O=C(NCc1ccccc1)c1ccc([N+](=O)[O-])cc1	nt	nt	6%	nt	nt
CCOC(=O)c1cc(C#N)c(SC(C(=O)N2CCCCC2)c2ccccc2)nc1C (stereo not given)	nt	nt	15%	nt	nt
CC(C)(C)c1nnc(SCC(=O)Nc2ccc(N3CCCCC3)cc2)n1N	nt	-1%	4µM*	-1%	-19
COc1ccc(NC(=O)Nc2ccc(Br)c(C)c2)cc1	-2%	0%	11µM*	1%	-6
Nc1c(-c2cccc(Cl)c2)cnn1-c1cccc(C(F)(F)F)c1	?	-2%	57%	-6%	-11
CCOC(=O)Cc1csc(NC(=O)c2ccc(C)o2)n1	1%	-7%	54%	5%	-8
SMILES	Apoferritin bind	TSG101-PTAP inh	BRCA1 expr act	ASM inhibitor	TSHR antag
CCn1cnc2cc(NCc3cccs3)ccc21	?	-4%	14µM*	6%	-9
O=C(N/N=C\c1ccc(F)cc1)c1ccc(F)cc1	0%	-2%	11µM*	3%	15
N#Cc1cccc(-c2csc(N3CCC(C(N)=O)CC3)n2)c1	nt	nt	nt	nt	-9
O=C(Nc1ccc(S(=O)(=O)Nc2ncccn2)cc1)c1ccccc1NS(=O)(=O)c1ccc(F)cc1	-6%	-5%	-3%	18%	2
Nc1ccccc1C#Cc1ccccc1	?	0%	11µM*	8%	-4
COC(=O)[C@H](CC(C)C)NC(=O)Cn1cnc(C(=O)Nc2ccc(C)c(C)c2)n1	nt	-2%	11µM*	1%	17
CN(C(=O)COC(=O)c1c[nH]c2ccccc12)c1ccccc1	nt	nt	41%	nt	nt
COc1ccc(COc2ccc3c(C)cc(=O)oc3c2)cc1	-10%	-1%	2.5µM*	14%	-4
Cc1ccc(Oc2ccc(NC(=O)Cn3ccsc3=N)cc2)cc1	13µM*	-4%	-80%	-1%	7
O=C(Cc1ccccc1)Nc1cccc(-c2nnc(-c3ccco3)o2)c1	-23%	-7%	16%	-8%	?
Cc1ccc2c(C(=O)CNc3nccs3)c[nH]c2c1	nt	nt	-26%	nt	nt
Nc1nc(CSc2ncccn2)nc(Nc2ccccc2)n1	-10%	-2%	4µM*	0%	7
CCOc1ccc(S(=O)(=O)c2cn(Cc3ccc(C)cc3)c3ccc(OC)cc3c2=O)cc1	-15%	nt	nt	nt	nt
CCOC(=O)Cc1csc(NC(=O)c2cnc3sc(C)cn3c2=O)n1	-9%	-1%	11µM*	-1%	-7
O=C(CC1C(=O)NCCN1Cc1ccc(F)cc1)NC1CCCCCCC1 (stereo not given)	16µM*	5%	-19%	-1%	6
COc1ccc2nc(SCC(=O)NC(C)(C)C)[nH]c2c1	-12%	-2%	22%	-2%	5
Cc1ccc(-c2csc(NC(=O)COC(=O)c3cccc(S(=O)(=O)N4CCOCC4)c3)n2)cc1	?	-6%	5µM*	-11%	-1
O=C(Oc1ccc(Br)cc1C(=S)N1CCCCC1)c1cc([N+](=O)[O-])cc([N+](=O)[O-])c1	32µM*	-2%	-25%	-3%	7
O=C(Nc1ccc(OC(F)F)c(Cl)c1)c1cccc(OC(F)F)c1	-12%	-2%	19%	-13%	-24
COc1ccc(S(=O)(=O)NCCc2cn3nc(C)c(C)nc3n2)cc1F	392%	-3%	3%	i	-88*
O=C(Nc1cccc2ccccc12)c1ccccc1	-4%	-3%	46%	0%	-82*
COc1ccc(-c2noc(-c3ccoc3C)n2)cc1	7%	-12%	11µM*	-4%	-6
COc1ccc(C(=O)Nc2ccccc2C(=O)Nc2cc(C)ccn2)cc1	-10%	-6%	2.2µM*	-2%	-4
CCOC(=O)c1ccccc1OCc1cc(C2Nc3ccccc3C(=O)N2c2cccc3ccccc23)ccc1OC (stereo not given)	nt	nt	13%	nt	nt
Cc1ccc2oc(-c3cccc(NC(=O)COc4ccc(Cl)cc4)c3C)nc2c1	nt	nt	26%	nt	nt
CC(=O)N(O)c1ccc(/C=C2\C=Cc3ccccc32)cc1	nt	nt	74%	nt	nt
CC(C)(C)Cc1nnc(NC(=O)Cc2ccc([N+](=O)[O-])cc2)s1	-2%	-2%	-27%	-2%	1
O=C1C(Cl)=C(NC(=O)c2ccccc2)C(=O)C(Cl)=C1NC(=O)c1ccccc1	-1%	2%	-69%	-2%	-85*
Cc1cc(C)cc(NC2=C(c3ccccc3)C(=O)c3ccccc32)c1	-19%	nt	nt	nt	nt
